The record followed here is PubChem BioAssay (NCATS).

A short description of test [1]: Quantitative High-Throughput drug screen in 47 multiple myeloma cell lines against the NCATS MIPE library collection: U266_ATCC cell viability assay (AID 1919864). Also: nearly all actives have a fitted effect of over 35% in size. Summed up: (§1)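 500 cells/well; MIPE 4.0 drugs pin-transferred; 48 h, 37C, 5% CO2. CellTiter-Glo, 5 min RT, luminescence. Controls: DMSO 100%, media 0%.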
Test [2] can be described thus: Quantitative High-Throughput drug screen in 47 multiple myeloma cell lines against the NCATS MIPE library collection: XG1_PLB cell viability assay (AID 1919866). Also: nearly all actives have a fitted effect of over 35% in size. The procedure, abridged: as §1
Test [3] can be described thus: Quantitative High-Throughput drug screen in 47 multiple myeloma cell lines against the NCATS MIPE library collection: VP6_DJ cell viability assay (AID 1919867). Also: nearly all actives have a fitted effect of over 40% in size. The procedure, abridged: as §1
Test [4] in a line: Quantitative High-Throughput drug screen in 47 multiple myeloma cell lines against the NCATS MIPE library collection: UTMC2_PLB cell viability assay (AID 1919868). Also: nearly all actives have a fitted effect of over 55% in size. The note with it: CellTiter-Glo ATP luminescence, 48 h; viability (% of DMSO control): at 45.8 µM (top of the series). The procedure, abridged: as §1
(Cellular ATP, detected with luciferase, serves as a proxy for viable cell number.)

A short description of test [5]: Quantitative High-Throughput drug screen in 47 multiple myeloma cell lines against the NCATS MIPE library collection: PE2_PLB cell viability assay (AID 1919869). Also: nearly all actives have a fitted effect of over 35% in size. The procedure, abridged:
as §1

The nature of test [6]: Quantitative High-Throughput drug screen in 47 multiple myeloma cell lines against the NCATS MIPE library collection: PCM6_Riken cell viability assay (AID 1919870). Also: nearly all actives have a fitted effect of over 30% in size. Summed up:
as §1

A short description of test [7]: Quantitative High-Throughput drug screen in 47 multiple myeloma cell lines against the NCATS MIPE library collection: RPMI8226_ATCC cell viability assay (AID 1919871). Also: nearly all actives have a fitted effect of over 30% in size. Summed up:
as §1

Test [8] in a line: Quantitative High-Throughput drug screen in 47 multiple myeloma cell lines against the NCATS MIPE library collection: OPM2_DSMZ cell viability assay (AID 1919872). Also: nearly all actives have a fitted effect of over 30% in size. Summed up: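 Myeloma cell lines, 500 cells per well, exposed to MIPE 4.0 library compounds for 48 h at 37C, 5% CO2. Viability from ATP by CellTiter-Glo luminescence; normalised to DMSO (100%) and media-only (0%) wells.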

The nature of test [9]: Quantitative High-Throughput drug screen in 47 multiple myeloma cell lines against the NCATS MIPE library collection: KMS11_JCRBsus cell viability assay (AID 1919873). Also: nearly all actives have a fitted effect of over 50% in size. The procedure, abridged: as §1
Test [10] can be described thus: Quantitative High-Throughput drug screen in 47 multiple myeloma cell lines against the NCATS MIPE library collection: XG6_PLB cell viability assay (AID 1919865). Also: nearly all actives have a fitted effect of over 40% in size. Summed up: as §1

SMILES strings stand for the structures. Inconclusive results are not listed. A number with no mark means an inactive call. Calls of active or inactive are those of the source. Calls follow the shape of the dose curve; as a rule, active = well fitted cell-killing curve with a large enough effect; inconclusive = small, poorly fitted or top-dose-only effect, or effect the other way; inactive = no such curve, though single readings can be large or run the other way.
Potency is read from the fitted curve at half-maximal effect.

Take `C=Cc1c(C)c2cc3nc(cc4[nH]c(cc5nc(cc1[nH]2)C(C)=C5CCC(=O)O)c(CCC(=O)OC)c4C)[C@@]1(C)C3=CC=C(C(=O)OC)[C@H]1C(=O)OC`: the Potency was 296 nM (active) in test [1]; 93.5 nM (active) in [2]; 118 nM (active) in test [3]; 105 nM (active) in [4]; 209 nM (active) in test [5]; 83.3 nM (active) in test [6]. The Potency is 935 nM (active) in test [7], 1050 nM (active) in test [8] and 9350 nM (active) in test [9].
On to `COc1cc(OC)c(C=CS(=O)(=O)Cc2ccc(OC)c(NCC(=O)O)c2)c(OC)c1`, for which the Potency was 526 nM (active) in test [1]; 833 nM (active) in [10]; 372 nM (active) in [3]; 469 nM (active) in [5]; 418 nM (active) in [6]; 1660 nM (active) in test [7]. Besides, the Potency in test [8] was 372 nM (active); in test [9] it was 93.5 nM (active).
As to `Cc1ccc(O)c(C(CCN(C(C)C)C(C)C)c2ccccc2)c1` (stereo not drawn), the Potency result in test [1], in test [2], in test [3], in [5], in [6] and in test [7] was “inactive” in each case. The Potency result in [8] and in test [9] was “inactive” each time.
With `N#CC(=C(O)c1ccc(Cl)cc1Cl)c1nc2cc(Cl)ccc2c(=O)[nH]1`, the Potency result in test [1], in test [2], in test [4], in [7] and in test [9] was “inactive” each time. Also, the Potency in [3] is 16600 nM (active).
As for `C[C@H](O)[C@@H]1C(=O)N2C(C(=O)O)=C(S[C@@H]3CN[C@H](CNS(N)(=O)=O)C3)[C@@H](C)[C@@H]12`, the Potency entry in [1], in test [2], in [3], in test [4], in test [6] and in [8] was “inactive” in each case. The Potency entry in test [9] was “inactive”.
Turning to `CO[C@@H]1[C@@H](O)[C@H](O)[C@@H](n2c3c(Cl)cccc3c3c4c(c5c6cccc(Cl)c6[nH]c5c32)C(=O)NC4=O)O[C@@H]1CO`, the Potency was 1480 nM (active) in test [1]; 166 nM (active) in test [2]; 662 nM (active) in test [3]; 235 nM (active) in [4]; 1050 nM (active) in [5]; 1480 nM (active) in test [6]. The Potency was 2350 nM (active) in test [7], 5900 nM (active) in test [8] and 2960 nM (active) in [9].
Turning to `Cn1cnc2c(F)c(Nc3ccc(Br)cc3F)c(C(=O)NOCCO)cc21`, the Potency entry in test [1], in [6], in test [7] and in test [9] was “inactive” in each case. Moreover, the Potency is 13.2 nM (active) in test [10] and 74.3 nM (active) in [5].
As for `CCOC(=O)N1CCN([N+]([O-])=NOc2ccc([N+](=O)[O-])cc2C#N)CC1`, the Potency in test [1] was 833 nM (active); in test [2] it was 372 nM (active); in test [3], 743 nM (active); in test [4] it was 526 nM (active); in test [5], 743 nM (active); in [6], 469 nM (active). The results for the Potency in test [7] and in test [9] were 1050 nM (active) and 662 nM (active), respectively.
With `COc1cc(OC)cc(-c2ccc3ncc4ccc(=O)n(-c5ccc(N6CCNCC6)c(C(F)(F)F)c5)c4c3c2)c1`, the Potency is 11800 nM (active) in test [1]; 526 nM (active) in test [2]; 2640 nM (active) in test [3]; 2960 nM (active) in test [4]; 3320 nM (active) in test [5]; 3720 nM (active) in test [6]. Besides, the values for the Potency in test [7], in test [8] and in test [9] were 11800 nM (active), 8330 nM (active) and 2640 nM (active), respectively.
Take `CC(C)(C)[C@H](NC(=O)c1ccc(N)c(Cl)c1)C(=O)N1CCC[C@@H]1C(=O)N[C@H](C#N)CC(=O)O`: the results for the viability (% of DMSO control) in [1] and in test [4] were 129% [at 3.51 µM] and 157% [at 3.51 µM], respectively. Besides, the viability (% of control) in [10] was 104% [at 3.51 µM]; in [5] it was 118% [at 3.51 µM]; in [6], 122% [at 3.51 µM]; in test [9], 102% [at 3.51 µM]. Besides, the Potency in test [3] was 834 nM (active). The viability (% of DMSO) in test [8] is 102% [at 3.51 µM].
As for `NC(=O)c1ncn([C@@H]2O[C@H](CO)[C@@H](O)[C@@H]2O)c1O`, the Potency entry in [1], in test [10], in [3], in test [4], in test [5] and in test [6] was “inactive” each time. In addition, the Potency result in test [7], in [8] and in [9] was “inactive” in each case.
With `O=C(CCCCCCC(=O)Nc1cccnc1)NO`, the Potency is 4690 nM (active) in test [1]; 3720 nM (active) in [2]; 1480 nM (active) in [3]; 935 nM (active) in test [4]; 7430 nM (active) in test [5]; 7430 nM (active) in test [6]. For the same compound, the Potency in test [7] is 16600 nM (active); in test [9] it was 5900 nM (active).
Regarding `COc1ccc(C=Cc2cc(OC)c(OC)c(OC)c2)cc1NC(=O)[C@H](N)CO`, the Potency in test [1] is 13.2 nM (active); in [4], 1 nM (active); in test [6], 4.2 nM (active); in test [7], 26.4 nM (active); in [8], 8.3 nM (active). Moreover, the Potency result in [10] is “inactive”.
`CC(C=CC(=O)NO)=C[C@@H](C)C(=O)c1ccc(N(C)C)cc1`: the Potency in test [1] is 209 nM (active); in test [2], 332 nM (active); in [3], 372 nM (active); in test [4], 235 nM (active); in test [5], 590 nM (active); in [6], 469 nM (active). Further, the figures for the Potency in test [7], in [8] and in test [9] were 332 nM (active), 833 nM (active) and 235 nM (active), respectively.
Turning to `CC(C)C[C@H](NC(=O)CNC(=O)c1cc(Cl)ccc1Cl)B1OC(=O)CC(CC(=O)O)(C(=O)O)O1` (stereo partly drawn), the Potency in test [1] was 52.6 nM (active); in test [2], 41.8 nM (active); in test [3], 29.6 nM (active); in [4], 526 nM (active); in test [5], 29.6 nM (active); in [6] it was 46.9 nM (active). Besides, the Potency is 118 nM (active) in test [7], 132 nM (active) in test [8] and 41.8 nM (active) in test [9].
Regarding `CCC(C(=O)O)C1CCC(C)C(C(C)C(O)C(C)C(=O)C(CC)C2OC3(C=CC(O)[C@@]4(CC[C@](C)(C5CC[C@@](O)(CC)C(C)O5)O4)O3)C(C)CC2C)O1` (stereo partly drawn), the Potency in test [1] was 5260 nM (active); in test [2], 5900 nM (active); in test [3], 2090 nM (active); in test [4], 1320 nM (active); in test [5], 2640 nM (active); in test [6], 4690 nM (active). Moreover, the values for the Potency in [7], in test [8] and in test [9] were 2350 nM (active), 1870 nM (active) and 3720 nM (active), respectively.
